# The source made the active and inactive calls. Rule for the calls: active = hit-call score of the fitted dose curve at least 0.9, where 1 is the maximum; inactive = score below 0.9.
# Read-out: Cytochrome P450 (CYP24A1_1), CYP24A1 (gene 1591)
# Assay: LTEA_HepaRG_CYP24A1_1: Life Technologies and Expression Analysis (LTEA) Assay for Cytochrome P450 (CYP24A1_1) using HepaRG (AID 2283671)
# Conditions: mRNA level, 48 h; actives raise or lower the signal
# Protocol: LTEA_HepaRG is a cell based, multiplexed-readout assay that uses HepaRG, a human liver cell line, with measurements taken at 48 hours after chemical dosing on a 96-well plate.LTEA_HepaRG_CYP24A1_1 is one of 102 assay component(s) measured in the LTEA HepaRG cell culture assay. It is a marker of NR mediated metabolism.Data from the assay component LTEA_HepaRG_CYP24A1_1 was analyzed into 1 endpoint. This assay endpoint, LTEA_HepaRG_CYP24A1_1, was analyzed with bidirectional fitting relative to DMSO as the negative control and baseline of activity. Using a type of inducible reporter, measures of mRNA induction for gain or loss-of-signal activity can be used to understand regulation of transcription factor activity. To generalize the intended target to other relatable targets, this assay endpoint is annotated to the cyp intended target family, where the subfamily is xenobiotic metabolism.
# A total of 1060 chemcials from the ToxCast library were tested in eight-point concentration-response experiments. Cell culture and cytotoxicity assays were conducted at Thermo Fisher Scientific's Custom Services facility (Madison, WI). A single lot of human HepaRG cells (Thermo Fisher Scientific, Frederick, MD) was used for the cell culture experiments. 96-well format collagen type I coated plates of human HepaRG cells were prepared using established methods. Briefly, cryopreserved HepaRG cells were thawed, plated at a density of approximately 100,000 cells/well in HepaRG Thaw, Plate, and General Purpose media (HPRG770, Thermo Fisher Scientific), and incubated for 48 hours. 0.5% DMSO was selected as vehicle control to balance the requisite need of DMSO in HepaRG cultures to maintain differentiation (for example, baseline metabolism, proportions of hepatocytes vs. cholangiocytes), while enabling further hepatic receptor pathway activation (for example, PXR and CAR) in response to chemical exposure. 48 hours after plating, the culture medium was replaced with HepaRG Serum-Free Incudtion Media. Cells were exposed to each test chemical in duplicate and maintained in CO2 incubators for another 48 hours. Chemical plates were thawed to room temperature and 200x concentrations of treatment groups were prepared. 8-point conentration-reponse curves were made with the highest exposure at 100 uM, followed by half-log dilutions, all in 0.5% DMSO. Each test plate contained variouse controls, induction positive controls (1mM phenobarbital), cytotoxicity positive controls ([…] aflatoxin B1), vehicle controls (0.5% DMSO), and total lysis controls (0.5% DMSO). Cell morphology images were taken using an Essen IncuCyte FLR automated microscope, with six 96-well plates imaged in about 24 minutes. Images were captured and exported and JPEG files. Spent culture media was transfered to black-well plates for the LDH assay, and remaining media was sorted at -80 C for later use. Cells were treated with RLT buffer and frozen until shipped for gene expression analysis. Total RNA was isolated from the cell suspension in 75 uL of Buffer RLT (Qiagen, Germantown, MD 20874) by Quintiles/Expression Analysis (Durham, NC) using a custom isolation procedure. Total RNA from each plate well was transferred to a preamplification plate. Fluidigm's 96.96 Dynamic ArrayTM (Fluidigm, Amsterdam, the Netherlands) technology was used for gene expression analyses by quantitative reverse transcription polymerase chain reaction (qRT-PCR, performed by Quintiles/Expression Analysis, Durham, NC)89. Standard TaqManTM Assays (Applied Biosystems/ThermoFisher Scientific, Foster City, CA) were used to assess the expression of 93 genes selected based on their selectivity and sensitivity to important hepatic receptors known to be modulated by environmental chemicals; importance in human hepatocyte functionality; and hepatotoxicity. […]
row,SMILES,outcome
1,CCOC1Oc2ccc(OS(C)(=O)=O)cc2C1(C)C (stereo not given),inactive
2,ClC1C(Cl)C(Cl)C(Cl)C(Cl)C1Cl (stereo not given),inactive
3,CCC(C)Nc1c([N+](=O)[O-])cc(C(C)(C)C)cc1[N+](=O)[O-] (stereo not given),inactive
4,N#Cc1c(Cl)c(Cl)c(Cl)c(C#N)c1Cl,inactive
5,CCCN(CCC)c1c([N+](=O)[O-])cc(C(F)(F)F)cc1[N+](=O)[O-],inactive
6,O=C1c2ccccc2C(=O)N1SC(Cl)(Cl)Cl,inactive
7,Cc1[nH]c(=O)n(C(C)(C)C)c(=O)c1Cl,inactive
8,CN1CSC(=S)N(C)C1,inactive
9,CCCN(CCOc1c(Cl)cc(Cl)cc1Cl)C(=O)n1ccnc1,inactive
10,CC1(C)C(C=C(Cl)Cl)C1C(=O)OC(C#N)c1ccc(F)c(Oc2ccccc2)c1 (stereo not given),inactive

# Reference: PubChem BioAssay (EPA / NIEHS)
